This passage reports INHIBITION results from ChEMBL document CHEMBL4513216, “Probing the Open Global Health Chemical Diversity Library for Multistage-Active Starting Points for Next-Generation Antimalarials” (ACS Infect Dis, 2020).

Among all 69,000 compounds or so, about 8,600 (12%) showed an effect of 50% or more. What follows is part of a selection rich in strong results, with near analogues and random picks from the rest.

This experiment relates to Plasmodium berghei. Description: Screen against P. berghei liver stage (PbLuc), transformed with Luciferase, at 10uM. The following applies: tested at 10 uM. Type of experiment: functional, HepG2.
For the compound `COCCN1C[C@@H]2[C@@H](OC)CCN(Cc3ccc(C)o3)[C@@H]2C1`, the INHIBITION was found to be 15.4%.
The figure for `Cc1nc(C)n(CC2CN(c3ncccc3C#N)CCO2)n1` (centres undefined) is -14.7%; for `Cc1ccc(=O)n(CC2(O)CCN(Cc3cnn(C)c3)CC2)n1` it is -3.31%.
As for `Cc1cc2ccccc2n1CCC(=O)N1CCCC(O)(CN(C)C)CC1` (centres undefined), the INHIBITION is -60.9%.
Under `COc1cccc(CC2CN(C3CCC3)CCO2)c1` (centres undefined) stands 25.8%.
Regarding `Cc1ccc(NC(=O)c2nc3c(s2)CCCN3C(=O)C2CC2)cn1`, the INHIBITION is listed as -0.804%.
In the case of `Cc1nc2n(n1)CC(Nc1nc(-c3ccccc3)no1)CC2` (centres undefined), the INHIBITION came out at -6.51%.
Consider `Cn1ccc(C(=O)N2CCC(Cc3cccc4ncccc34)C2)n1` (centres undefined), for which the INHIBITION was 23.4%.
Turning to `CC(=O)N(C)Cc1ccccc1NC(=O)c1cnn(C)c1C`, the INHIBITION is recorded as -18.7%.
On to `CC(C)(O)CCc1cccc(C(=O)N2CCC[C@H]2C(N)=O)c1`, for which the INHIBITION is given as 40.2%.
As for `O=C(NCCCN1CCOCC1)c1ccn(COc2ccc(Br)cc2)n1`, the INHIBITION is recorded as 47.4%.
Take `Cc1occc1C(=O)N1CCC[C@]2(C[C@@H](OCc3ccncc3)CO2)C1`: the INHIBITION came out at -9.67%.
With `CCN1CCN(C2CCN(Cc3noc(C)n3)CC2)C1=O`, the INHIBITION was 51.2%.
`COc1ccc(CNC(C)c2cccc(Br)c2)c(OC)c1OC` (centres undefined): the INHIBITION worked out at 70.5%.
Under `Nc1ccc(CC2CCCN(Cc3c[nH]cn3)C2)nn1` (centres undefined) stands -4.87%.
Under `CNC(=O)CNC(=O)Nc1cc(-c2ccccc2)ns1` stands 73.3%.
The figure for `Cc1nc(CC(=O)NCCN2CCC(c3ccccc3C)C2)cs1` (centres undefined) is 42.4%; for `CN(C)c1ccc(CNC(=O)Nc2ccc(S(C)(=O)=O)nc2)cc1` it is -24.75%.
In the case of `Cc1ccc(S(=O)(=O)N(C)CC(C)O)c(F)c1` (centres undefined), the INHIBITION is on record as 6.99%.
`O=C(Nc1ncn(CC(=O)N2CCCCCC2)n1)C1CCCC1`: the INHIBITION worked out at 2.7%.
For `N#CC(NC(=O)CCCOc1cccnc1)c1ccc(F)cc1F` (centres undefined), the INHIBITION came out at 66.9%.
For the compound `c1cnn(C2CN(c3ncnc4[nH]ccc34)C2)c1`, the INHIBITION amounted to -4.73%.
Under `CCNC(=O)CNC(=O)c1ccn(S(=O)(=O)c2ccc(C)cc2)c1` stands 2.69%; under `O=C(Cc1csc(-c2ccco2)n1)N1CCN(c2nccs2)CC1`, -21.7%; under `Cc1cnn(C2CN(Cc3nc(-c4ccsc4)no3)C2)c1`, 15.5%.
For the compound `Cc1cnc(C(=O)N2CCN3C[C@H](OCc4cccnc4)C[C@H]3C2)cn1`, the INHIBITION turned out to be 52%.
Turning to `CC(C(=O)NCc1ccnc(N(C)C)c1)n1cccn1` (centres undefined), the INHIBITION is given as 49.4%.
For `CN(Cc1ccc(O)cc1)C(=O)NC1CCCN(c2ncccn2)C1` (centres undefined), the INHIBITION is 18.9665%.
Regarding `CCCC(=O)N1CCC(c2cc3n(n2)[C@@H](C(F)(F)F)C[C@@H](C)N3)CC1`, the INHIBITION is reported as 36.4%.
In the case of `Cc1cnn(C2CCN(Cc3ccccc3)C2)c1N` (centres undefined), the INHIBITION came out at 56.1%.
Take `COc1ccccc1OC1CN(Cc2ccc(C(=O)O)cc2)C1`: the INHIBITION is 14.3%.
As to `Cc1nnc(C2CCN(c3ncccn3)CC2)o1`, the INHIBITION is 25.8%.
The figure for `O=C(CN1CCCC1Cn1cncn1)NCC1(c2ccccc2)CC1` (centres undefined) is 89.1%; for `O=C(C1CCC1)N1CCO[C@H]2[C@H](OCCCn3cccn3)CC[C@@H]21` it is -47.8%.
For `CC(C(=O)N1CCC(Nc2cccnn2)CC1)n1ccnc1` (centres undefined), the INHIBITION was 23.4%.
Under `COc1cc2c(cc1CN1CCc3sccc3C1C)OCCO2` (centres undefined) stands 40.6%; under `CCC(C(=O)NCc1cc(N2CCOCC2)ncn1)n1cccn1` (centres undefined), 36.7%; under `CN(C)CCN1CCN(Cc2cccc(C#N)c2)Cc2cccnc21`, -4.32%.
`Cn1ccc(C(=O)NCc2ccc(N3CCCCCC3)nc2)cc1=O`: the INHIBITION came to 17.4%.
Turning to `NC(=O)CCSc1ccccc1NCc1ccc(Cl)s1`, the INHIBITION is 75.7%.
The figure for `CN1CCN(c2nsc(-c3cccnc3)c2C#N)CC1` is 62.3%.
Regarding `COc1ccc(C(C)NC(=O)N2CCNC(=O)CC2)cc1F` (centres undefined), the INHIBITION amounted to 74.8%.
`Cc1nn(C)c2cn(CC(=O)N3CCN(c4ccccc4)CC3)nc12`: the INHIBITION worked out at 30.8%.
Turning to `Cn1cc(C(=O)NCc2cn3c(n2)CN(C2CCOCC2)CC3)cn1`, the INHIBITION was 54.7%.
Under `CCc1ncncc1C(=O)N1CCN(Cc2ccsc2)CC1` stands 31.9%.
The figure for `c1csc(-c2nc(CN3CCOC(Cn4cncn4)C3)cs2)c1` (centres undefined) is 40.9%; for `CCc1cc(N2CCC(NCCc3ccc(C)o3)CC2)nc(C)n1` it is 21.3%; for `O=C(c1cscn1)N1CCc2c(COCC3CC3)cncc2C1` it is 58.4%.
For the compound `CN(C)c1cc(C2CCCN(C(=O)c3ccc(=O)[nH]n3)C2)ccn1` (centres undefined), the INHIBITION stood at 34.1%.
For `COC1CCN(c2ccc(F)cc2CN(C)C(C)C(N)=O)CC1` (centres undefined), the INHIBITION is on record as 7.3%.
`Cc1c(NC(=O)c2ccc(Br)cc2)c(C(=O)N(C)C)nn1C`: the INHIBITION amounted to 17.6%.
As for `COc1ccc2c(C)c(C(=O)NCCCc3csc(N)n3)oc2c1`, the INHIBITION came out at 43.6%.
Take `COCC(=O)NC1CC2(CCN(CCO)CC2)c2ccccc21` (centres undefined): the INHIBITION is on record as 33.1%.
The figure for `CNS(=O)(=O)c1cccc(CNc2cc(C(F)(F)F)ccn2)c1` is 45.4%.
